# In the library only some 3.1% were active in any assay of this set; here they are far more common.
# CF NFkB block – inhibitors of cystic fibrosis induced NF-kB. inhibition, % at 5 µM. AID 588850. 0.86% of 360,000 active. KKLEB NF-kB-GFP reporter, PAF-induced, GFP fluorescence overnight;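 active = at least 50% inhibition at 5 µM, scaled per plate between neutral and stimulator controls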;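 note: PAF is a Pseudomonas aeruginosa culture filtrate used as stimulus; plate controls were PAF-stimulated DMSO wells for no effect and unstimulated DMSO wells for full effect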
# PPC-1+TRAIL kill – compounds killing PPC-1 cancer cells with TRAIL present (potentiator screen, no TRAIL-free arm); cell killing (% activity), % at 4 µM or 5 µM; 0.41% of 220,000 active; PPC-1 cells + TRAIL, ATPLite viability luminescence; AID 1443;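 active = cell killing above 50% in the first pass at 4 µM, then a duplicate retest at 5 µM averaging 50% or more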;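 note: plate controls were cells with TRAIL plus DMSO for no effect and medium-only wells lacking cells for full effect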
# Peg3 promoter – inhibitors of Peg3 promoter; HeLa PEG-Prom luciferase reporter, luminescence, overnight; AID 588405; 1.7% of 360,000 active; inhibition, % at 20 µM;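 active = inhibition of at least 50% at 20 µM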
# KKLEB tox – CF airway cell cytotoxicity counter-screen; KKLEB CF airway cells viability, ATPlite luminescence, overnight; hits give low values; cells stimulated with P. aeruginosa culture filtrate; activity change (cytotoxicity), % at 5 µM; 0.36% of 360,000 active; AID 602141;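 active = corrected activity change at or below -50% at 5 µM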
# HIF-2a inh – blocks HIF-2a reporter activity | 786-0 RCC cells HIF-2a reporter, luciferase luminescence, overnight | inhibition, % at 18.8 µM | 0.72% of 360,000 active | AID 624352;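 active = inhibition of the luminescence signal of 40% or more relative to plate controls, in a single-dose primary screen at 18.75 µM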
# TRAIL sens C8 – sensitizes caspase-8 expressing cells to TRAIL; 1% of 360,000 active; NB7+C8 cells + TRAIL, ATPlite viability luminescence; AID 624354; inhibition (viability loss, TRAIL sensitization), % at 10 µM;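 active = compounds causing at least 50% loss of cell viability in the single-dose screen, relative to plate controls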
# Starred values were filed as active, the others as inactive; . = no result given.
SMILES,CF NFkB block,PPC-1+TRAIL kill,Peg3 promoter,KKLEB tox,HIF-2a inh,TRAIL sens C8
C=CCN1C(=O)C(CC(=O)Nc2ccc(OCCC)cc2)N(CCCN2CCN(Cc3ccccc3)CC2)C1=S (stereo not drawn),5,27,52*,-21,4,-4
Cc1ccc(NC(=O)C2CCN(C(=O)c3ccccc3C)CC2)cc1,6,18,13,0,18,-3
N/C(=N\OC(=O)c1ccc(Cl)cc1)c1ccc(Cl)cc1,-14,-2,-338,8,-274,88*
Cc1ccc(C)c(NC(=S)NC(NC(=O)Cc2ccccc2)C(Cl)(Cl)Cl)c1 (stereo not drawn),18,2,84*,10,7,-3
COc1ccc(CCNC(=O)CCC(=O)n2ncc3ccc(Cl)cc32)cc1OC,8,.,10,-14,20,10
NC(c1csc(Nc2cnccn2)n1)C1CCCCC1 (stereo not drawn),-4,.,-9,-4,-33,8
CCOC(=O)c1cnc2ccc(Br)cc2c1NCCO,-8,-6,13,-25,3,-3
COc1cc2c(-c3ccccc3O)nc3c(c(C)nn3-c3ccccc3)c2cc1OC,-11,-8,57*,12,14,0
COc1cccc(C(=O)Oc2c(CN3CCOCC3)cc(Cl)c3cccnc23)c1,10,15,33,5,14,46*
CCn1c(-c2ccccc2)c(C(=O)CCl)c2ccccc21,106*,4,46,-102*,34,5
COc1ccc(CNc2ncc(-c3ccc(Cl)cc3)n2C)c(OC)c1OC,-22,.,9,5,1,15
Cc1nn(CC(=O)Nc2ccc3c(c2)OCO3)c(C)c1Cl,-20,.,-86,-2,-62,9
CCC1CCCCN1C(=O)c1ccc([N+](=O)[O-])o1 (stereo not drawn),-5,.,14,-6,-12,2
O=C(Cc1ccc(Cl)cc1)N1CCN(c2ccccc2)CC1,10,.,-55,3,-40,0
CC1(C(=O)Nc2ccc(Cl)c(Cl)c2)CCN1C(=O)C1CCCCC1 (stereo not drawn),8,.,11,-9,10,-12
CCN(Cc1ccc2c(c1)OCO2)C(=O)/C=C/c1cccc(Br)c1,3,.,-53,-12,-81,10
COc1cc(C(=O)N=c2sc3ccccc3n2C)cc(OC)c1OC,-41,14,-132,6,-177,1
CC(=O)N(C)/C=C1\Sc2ccccc2C1=O,8,5,-1,-10,-10,-14
O=C(Nc1ccc2c(c1)OCCO2)c1ccccc1,-2,.,-146,-3,-82,51*
COc1cccc(/C=N/NC(=O)c2cc3c(OC)cccc3[nH]2)c1O,1,46,40,6,-4,53*
Cc1cc(OCc2nc(N)nc(N)c2-c2ccc(Cl)c(Cl)c2)ccc1[N+](=O)[O-],-13,.,50,-29,24,83*
Cc1ccccc1C(c1ncccc1C)N(C)C(=O)C1CCN(CCOc2ccc(Cl)cc2Cl)CC1 (stereo not drawn),13,.,100*,-11,7,18
O=C(Nc1ccc(N2CCOCC2)cc1)c1csc(COCCO)n1,-2,.,-126,0,-81,55*
CC(=O)Nc1ccc(/C=C2\Sc3ccccc3C2=O)cc1,0,5,-109,-3,50*,-3
O=C(CCCN1C(=O)/C(=C/c2ccc3c(c2)OCO3)SC1=S)Nc1cccc(C(=O)O)c1,3,.,28,-24,88*,-3
SMILES,CF NFkB block,PPC-1+TRAIL kill,Peg3 promoter,KKLEB tox,HIF-2a inh,TRAIL sens C8
C=Cc1ncc(OC)c2c1[nH]c1ccccc12,5,.,81*,-54*,31,66*
Cc1ccc(NC(=O)c2ccc(CSc3nnnn3C)cc2)cc1,11,39,-242,-3,-216,58*
CCc1nnc(SCC(=O)NC2CCCCC2)nc1CC,11,4,77*,-4,-4,-12
Cc1ccc(CN2CC(C(=O)N(CC(C)C)c3c(N)n(Cc4ccccc4)c(=O)[nH]c3=O)CC2=O)cc1 (stereo not drawn),-9,.,-1,17,10,4
COc1ccc(Cl)cc1NC(=O)CN(C)C(=O)c1cn2ccccc2n1,16,.,35,-3,8,14
O=C(CCCN1C(=O)/C(=C/c2ccccc2Cl)SC1=S)Nc1cccnc1,-10,.,71*,6,0,6
O=C(c1[nH]c(C(F)(F)F)nc1-c1ccccc1)N1CCN(c2ncccc2C(F)(F)F)CC1,12,.,24,-4,10,-15
O=C(Nc1ccccc1C(=O)O)c1ccc(NC(=O)C2CC2)cc1,0,.,20,10,-21,65*
CCN(CC)c1ccc2nc3ccccc3[n+](CC)c2c1,-5,.,57*,13,17,44
COc1ccc(-c2cc3cccc(OC)c3oc2=O)cc1,-16,.,-128,-33,-59,78*
Cc1cc(OC(=O)c2ccccc2C(F)(F)F)c([N+](=O)[O-])c(=O)[nH]1,-26,.,9,-8,14,-15
O=C(Nc1nc2ccccc2n1CCN1CCOCC1)c1cn(-c2ccccc2)nc1-c1ccccc1,3,4,84*,-19,12,15
CCOC(=O)c1sc(NC(=O)CN2C(=O)C3CC=CCC3C2=O)nc1C (stereo not drawn),12,.,89*,2,15,9
CC(=NNC(=S)Nc1cccc(C)c1)c1ccccn1,-12,.,-55,-7,-215,-2
CC[N+](C)(C)CC/C=C1/c2ccccc2Sc2ccc(Cl)cc21,-18,22,-4,5,16,-17
COc1ccc(C(=O)N2CCN(Cc3ccccc3)CC2)cc1[N+](=O)[O-],-6,.,20,-1,3,1
CCOc1c(Cl)cc(/C=C/C(=O)N(CC)CC(=O)NCc2cccs2)cc1OC,6,.,6,-1,16,3
COCCCNC(=O)COC(=O)c1ccc(-c2nc3ccccc3s2)s1,-16,15,-96,2,-113,13
COc1cc(OC)c(OC)cc1/C=C/c1cc(C(F)(F)F)[nH]c(=O)n1,2,.,12,17,30,5
COCCCNC(=O)/C(C#N)=C/c1cccc(NC(=O)c2ccccc2Cl)c1,24,15,6,-21,21,-5
O=c1cc(-c2ccc(O)cc2)oc2c1ccc1ccccc12,-102,.,-17,-9,-79,18
Cc1ccc(-c2cc(C(=O)N3CC(C)OC(C)C3)c3ccccc3n2)o1 (stereo not drawn),3,.,-40,-7,-30,8
